Source: the antibiotic and cytotoxicity screens of Wong et al. (2023)
Out of some 39,000 compounds screened, about 500 (1.3%) were called active. The sample holds actives, similar compounds and a random draw of the others, so the mix is not that of the screen.

Each molecule was assayed on S. aureus RN4220 (assay: growth inhibition call (relative growth <= 0.2)). Conditions: 50 µM.

SMILES | growth inhibition call
CO[C@H](CN(C)C(=O)Nc1ccc(C(F)(F)F)cc1)[C@H](C)CN(Cc1ccccc1Cl)[C@H](C)CO | inactive
Cc1noc(C)c1NC(=O)Nc1ccc2c(c1)C(=O)N([C@H](C)CO)C[C@H](C)[C@@H](CN(C)C(=O)C1CCCCC1)OCCCC[C@@H](C)O2 | inactive
COCCNC(=O)C[C@H]1CC[C@H]2[C@@H](COC[C@@H](O)CN2S(=O)(=O)c2ccccc2C)O1 | inactive
COC1C(O)CC(=O)OC(C)CC=CC=CC(O)C(C)CC(CC=O)C1OC1OC(C)C(OC2CC(C)(O)C(OC(=O)CC(C)C)C(C)O2)C(N(C)C)C1O (centres undefined) [KITASAMYCINS [A1 shown]] | active
C[C@@H]1CCCCO[C@H](CN(C)C(=O)CCCN(C)C)[C@@H](C)CN([C@H](C)CO)C(=O)c2cc(N(C)C)ccc2O1 | inactive
CCCCCCCc1c(C)c(O)cc2c1[nH]c1ccccc12 | inactive
Cc1ccc(S(=O)(=O)N2C[C@@H](O)COC[C@H]3O[C@@H](CC(=O)NCCN4CCCCC4)CC[C@@H]32)cc1 | inactive
CCC(=C(c1ccccc1)c1ccc(OCCN(C)C)cc1)c1ccccc1.O=C(O)CC(O)(CC(=O)O)C(=O)O | active
CC(O)C1C(=O)N2C(C(=O)O)=C(SC3CNC(C(=O)N(C)C)C3)C(C)C12 (centres undefined) | active
C[C@H]1CN([C@@H](C)CO)C(=O)c2cc(NC(=O)NC3CCCCC3)ccc2O[C@H]1CN(C)Cc1ccc(Cl)c(Cl)c1 | inactive
CC(C)NC(=O)N[C@@H]1CC[C@H](CCN)O[C@@H]1CO | inactive
Cl.Nc1ccn(C2OC(CO)C(O)C2(F)F)c(=O)n1 (centres undefined) | active
C[C@H]1CN([C@@H](C)CO)C(=O)c2cc(Br)cnc2O[C@H]1CN(C)S(=O)(=O)c1ccccc1F | inactive
O=C(O)C1C(=CCO)OC2CC(=O)N21.[LiH] (centres undefined) | active
CN1CCN(C(=O)C[C@H]2CC[C@H]3[C@@H](COc4ccc(NC(=O)c5cscn5)cc4C(=O)N3C)O2)CC1 | inactive
C[C@H](CO)N1C[C@H](C)[C@H](CN(C)Cc2ccc3c(c2)OCO3)Oc2c(NC(=O)C3CC3)cccc2C1=O | inactive
O=C(C[C@@H]1CC[C@H]2[C@@H](COC[C@H](O)CN2Cc2cc(F)ccc2F)O1)N[C@@H]1CCN(Cc2ccccc2)C1 | inactive
COc1ccc(C#Cc2ccc3c(c2)O[C@H](CN(C)C(=O)c2ccccn2)[C@H](C)CN([C@@H](C)CO)S3(=O)=O)cc1 | inactive
C/C=C\C1=C(C(=O)O)N2C(=O)[C@H](NC(=O)[C@@H](N)c3ccc(O)cc3)[C@@H]2SC1 | inactive
O=C(CCCCC(=O)N/N=C/c1cc(I)cc(I)c1O)NO | active
CO[C@@H]1CN(C)C(=O)c2ccc(NS(=O)(=O)c3ccccc3)cc2OC[C@@H](C)N(C(=O)NC(C)C)C[C@H]1C | inactive
CCCC#Cc1ccc2c(c1)O[C@@H](CN(C)C(=O)c1cnccn1)[C@@H](C)CN([C@@H](C)CO)S2(=O)=O | inactive

SMILES | growth inhibition call
C[C@H](CO)N1C[C@H](C)[C@H](CN(C)C(=O)CCCN(C)C)OCCCC[C@H](C)Oc2ccc(NS(C)(=O)=O)cc2C1=O | inactive
CO[C@@H]1CN(C)C(=O)c2ccc(NC(=O)Nc3cccc(F)c3)cc2OC[C@H](C)N(C(=O)Nc2c(C)noc2C)C[C@H]1C | inactive
O=C(N[C@H]1C=C[C@H](CC(=O)N2CCOCC2)O[C@@H]1CO)c1ccc2c(c1)OCO2 | inactive
C[C@H](CO)N1C[C@H](C)[C@H](CN(C)C(=O)Nc2ccc3c(c2)OCO3)Oc2ncc(C#CC(C)(C)O)cc2C1=O | inactive
C[C@H](CO)N1C[C@H](C)[C@@H](CN(C)Cc2ccc(Oc3ccccc3)cc2)Oc2ccc(NC(=O)c3ccncc3)cc2C1=O | inactive
C=CC[n+]1ccccc1/C=N/O | inactive
CCCCCCCCCCCCCCCC(=O)OCC(NC(=O)C(Cl)Cl)C(O)c1ccc([N+](=O)[O-])cc1 (centres undefined) | inactive
Cc1ccc(-c2ccc3c(c2)O[C@H](CN(C)C(=O)NC(C)C)[C@@H](C)CN([C@@H](C)CO)S3(=O)=O)cc1 | inactive
O=C(NO)c1cn(CC(=O)N2CCC3(CC2)C(=O)NCN3c2ccccc2)nn1 | inactive
CC(C)(Sc1ccc(CCN(CCCCC2CCCCC2)C(=O)NC2CCCCC2)cc1)C(=O)O | active
NCCn1cccn1 | inactive
C[C@@H]1CN([C@@H](C)CO)C(=O)c2cccc(NC(=O)Nc3ccc(C(F)(F)F)cc3)c2O[C@H]1CN(C)C(=O)NC1CCCCC1 | inactive
CCc1nc2ccc(C(=O)N3CCN(S(=O)(=O)CC)CC3)cn2c1N(C)Cc1ccc(Cl)cc1 | inactive
O=c1oc2ccccc2c(O)c1Cc1c(O)c2ccccc2oc1=O | active
C[C@@H]1CN([C@@H](C)CO)C(=O)c2cc(NC(=O)c3ccncc3)ccc2O[C@H]1CN(C)Cc1ccc(C(=O)O)cc1 | inactive
CN(C)c1ccc(O)c2c1C[C@H]1C[C@H]3[C@H](N(C)C)C(=O)C(C(N)=O)=C(O)[C@@]3(O)C(=O)[C@H]1C2=O | inactive
CN(C)c1ccc(O)c2c1C[C@H]1C[C@H]3[C@H](N(C)C)C(=O)[C@@H](C(N)=O)C(=O)[C@@]3(O)C(=O)[C@H]1C2=O | active
C[C@@H]1CN([C@@H](C)CO)C(=O)c2ccccc2-c2ccccc2CO[C@@H]1CN(C)Cc1ccccc1C(F)(F)F | inactive
NNC(=O)COc1ccccc1 | inactive
CN1CCN(C(=O)C[C@H]2CC[C@@H]3[C@H](COc4ccc(NC(=O)c5cscn5)cc4C(=O)N3C)O2)CC1 | inactive
Cc1noc(C)c1NC(=O)N(C)C[C@@H]1OCCCC[C@@H](C)Oc2ccc(NC(=O)Cc3ccccc3)cc2C(=O)N([C@@H](C)CO)C[C@@H]1C | inactive
C[C@@H]1CN([C@@H](C)CO)C(=O)c2cc(NS(=O)(=O)c3cn(C)cn3)ccc2O[C@@H](C)CCCCO[C@@H]1CN(C)C(=O)Nc1ccc(C(F)(F)F)cc1 | active

SMILES | growth inhibition call
O=C(C[C@H]1CC[C@H]2[C@@H](COC[C@@H](O)CN2C(=O)Nc2cccc(F)c2)O1)NCCCN1CCOCC1 | inactive
Cc1ccc(S(=O)(=O)Nc2cccc3c2O[C@@H](CN(C)S(=O)(=O)c2cn(C)cn2)[C@H](C)CN([C@H](C)CO)C3=O)cc1 | inactive
C[C@H](CO)N1C[C@H](C)[C@@H](CN(C)Cc2ccc(Oc3ccccc3)cc2)Oc2c(NC(=O)C3CC3)cccc2C1=O | inactive
Brc1ccc2nc(N3CCCN(Cc4ccccc4)CC3)nc(NC3CCN(Cc4ccccc4)CC3)c2c1 | active
CCNC(=O)C[C@@H]1CC[C@H](NC(=O)C2CCOCC2)[C@@H](CO)O1 | inactive
CC(C)(C)C1CCC(OC[C@@H](O)CN2CCC(CN3C(=O)c4cccc5cccc(c45)C3=O)CC2)CC1 (some centres undefined) | active
NC[C@@H]1O[C@H](C23CC4CC(CC(C4)C2)C3)Cc2c1ccc(O)c2O | active
C[C@@H]1CN([C@@H](C)CO)C(=O)c2cccc(NC(=O)C3CCCCC3)c2O[C@H]1CN(C)C(=O)Nc1ccc(C(F)(F)F)cc1 | inactive
C[C@H](CO)N1C[C@H](C)[C@@H](CN(C)Cc2ccc3c(c2)OCO3)Oc2c(NC(=O)c3ccncc3)cccc2C1=O | inactive
C[C@@H]1CN([C@H](C)CO)C(=O)c2cc(NC(=O)c3ccncc3)ccc2O[C@@H]1CN(C)Cc1ccc(C(=O)O)cc1 | inactive
CCC1OC(=O)C(C)C(OC2CC(C)(OC)C(O)C(C)O2)C(C)C(OC2OC(C)CC(N(C)C)C2O)C(C)(O)CC(C)C(=O)C(C)C(O)C1(C)O (centres undefined) | active
CC(C)Oc1cccc(CC(=O)N2CCC[C@](CC[N+]34CCC(c5ccccc5)(CC3)CC4)(c3ccc(Cl)c(Cl)c3)C2)c1 | active
C[C@H](CO)N1C[C@H](C)[C@@H](CN(C)S(=O)(=O)c2ccccc2)OCCCC[C@H](C)Oc2ccc(NC(=O)c3ccccc3)cc2C1=O | inactive
CO/N=C(\C(=O)N[C@@H]1C(=O)N2C(C(=O)O)=C(C)CS[C@H]12)c1csc(N)n1 | active
CCCCC(=O)c1ccc(O)cc1 | inactive
Cn1c(=O)c2c(ncn2CC(=O)N2CCN(c3ccccc3F)CC2)n(C)c1=O | inactive
C[C@@H]1CCCCO[C@H](CN(C)S(=O)(=O)c2cccs2)[C@@H](C)CN([C@@H](C)CO)C(=O)c2cc(NC(=O)CCC(F)(F)F)ccc2O1 | inactive
C[C@H]1CN([C@@H](C)CO)C(=O)c2cc(C#Cc3ccc(F)cc3)cnc2O[C@@H]1CN(C)CC1CCOCC1 | inactive
CO[C@H]1CN(C)C(=O)c2ccc(NS(C)(=O)=O)cc2OC[C@H](C)N(C(=O)c2ccc3c(c2)OCO3)C[C@@H]1C | inactive
COc1ccc(S(=O)(=O)N(C)C[C@H]2Oc3ccc(NC(=O)C4CC4)cc3C(=O)N([C@@H](C)CO)C[C@@H]2C)cc1 | inactive
